Source: PubChem BioAssay AID1159580 (chemical genetic matrix, 2015)
Several values for one entry are separate records, joined by “and”; a condition that tells them apart may be missing. Identical values can stand only once. About 2,000 (36%) of roughly 5,500 compounds were called active. Inconclusive results (about 18%) are left out. Rule as the data show it: active = normalized growth mostly below about 0.91 (no sharp cut-off); inconclusive = no clear call, values can overlap the other calls; inactive = mostly above about 0.92. This is one part of the list.

Assay: chemical genetic growth profiling, strain panel (AID 1159580);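 also: tested at 20 µM; growth read once vehicle control cultures reached saturation at 30 °C; 1 = growth at the plate median or of vehicle wells; lower values mean less growth of the strain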
Settings: growth OD

Measured: normalized growth

COc1ccc2oc(-c3ccccc3)c(OC)c(=O)c2c1
0.674 (active) and 0.934 (inactive): S. cerevisiae deletion strains, locus YHR030C, strain SLT2, stronger effect = lower value
active: S. cerevisiae deletion strains, locus YAL013W, strain DEP1, stronger effect = lower value 0.903 | S. cerevisiae deletion strains, locus YCL029C, strain bik1, stronger effect = lower value 0.906 | S. cerevisiae deletion strains, locus YDL035C, strain GPR1, stronger effect = lower value 0.846 | S. cerevisiae deletion strains, locus YDL074C, strain BRE1, stronger effect = lower value 0.71 | S. cerevisiae deletion strains, locus YDL101C, strain DUN1, stronger effect = lower value 0.888 | S. cerevisiae deletion strains, locus YDL134C, strain PPH21, stronger effect = lower value 0.828 | S. cerevisiae deletion strains, locus YDL192W, strain arf1, stronger effect = lower value 0.858 | S. cerevisiae deletion strains, locus YDR101C, strain arx1, stronger effect = lower value 0.887 | S. cerevisiae deletion strains, locus YDR162C, strain NBP2, stronger effect = lower value 0.719 | S. cerevisiae deletion strains, locus YDR318W, strain mcm21, stronger effect = lower value 0.808 | S. cerevisiae deletion strains, locus YDR388W, stronger effect = lower value 0.892 | S. cerevisiae deletion strains, locus YDR502C, strain sam2, stronger effect = lower value 0.867 | S. cerevisiae deletion strains, locus YER110C, stronger effect = lower value 0.861 | S. cerevisiae deletion strains, locus YER167W, strain BCK2, stronger effect = lower value 0.801 | S. cerevisiae deletion strains, locus YGL086W, strain mad1, stronger effect = lower value 0.882 | S. cerevisiae deletion strains, locus YGL248W, strain PDE1, stronger effect = lower value 0.814 | S. cerevisiae deletion strains, locus YGR078C, strain PAC10, stronger effect = lower value 0.748 | S. cerevisiae deletion strains, locus YGR135W, strain pre9, stronger effect = lower value 0.784 | S. cerevisiae deletion strains, locus YGR229C, strain SMI1, stronger effect = lower value 0.58 | S. cerevisiae deletion strains, locus YGR252W, strain gcn5, stronger effect = lower value 0.68 | S. cerevisiae deletion strains, locus YHR079C, strain IRE1 (second series), stronger effect = lower value 0.828 | S. cerevisiae deletion strains, locus YHR129C, strain ARP1, stronger effect = lower value 0.874 | S. cerevisiae deletion strains, locus YHR200W, strain rpn10, stronger effect = lower value 0.897 | S. cerevisiae deletion strains, locus YIR030C, strain dcg1, stronger effect = lower value 0.879 | S. cerevisiae deletion strains, locus YJL168C, strain set2, stronger effect = lower value 0.912 | S. cerevisiae deletion strains, locus YJL187C, strain SWE1 (second series), stronger effect = lower value 0.855 | S. cerevisiae deletion strains, locus YJR075W, strain HOC1, stronger effect = lower value 0.844 | S. cerevisiae deletion strains, locus YKL009W, strain mrt4, stronger effect = lower value 0.877 | S. cerevisiae deletion strains, locus YKR001C, strain vps1, stronger effect = lower value 0.764 | S. cerevisiae deletion strains, locus YLR058C, strain SHM2, stronger effect = lower value 0.88 | S. cerevisiae deletion strains, locus YLR268W, strain sec22, stronger effect = lower value 0.807 | S. cerevisiae deletion strains, locus YLR330W, strain CHS5, stronger effect = lower value 0.899 | S. cerevisiae deletion strains, locus YLR342W, strain FKS1 (second series), stronger effect = lower value 0.69 | S. cerevisiae deletion strains, locus YLR418C, strain cdc73, stronger effect = lower value 0.592 | S. cerevisiae deletion strains, locus YML016C, strain PPZ1, stronger effect = lower value 0.919 | S. cerevisiae deletion strains, locus YML032C, strain rad52, stronger effect = lower value 0.53 | S. cerevisiae deletion strains, locus YML124C, strain tub3, stronger effect = lower value 0.924 | S. cerevisiae deletion strains, locus YMR078C, strain ctf18, stronger effect = lower value 0.805 | S. cerevisiae deletion strains, locus YMR223W, strain ubp8, stronger effect = lower value 0.83 | S. cerevisiae deletion strains, locus YMR263W, strain SAP30, stronger effect = lower value 0.838 | S. cerevisiae deletion strains, locus YNL067W, strain RPL9B, stronger effect = lower value 0.837 | S. cerevisiae deletion strains, locus YNL233W, strain BNI4, stronger effect = lower value 0.78 | S. cerevisiae deletion strains, locus YNL271C, strain bni1, stronger effect = lower value 0.916 | S. cerevisiae deletion strains, locus YNL298W, strain CLA4, stronger effect = lower value 0.884 | S. cerevisiae deletion strains, locus YNL307C, strain MCK1, stronger effect = lower value 0.29 | S. cerevisiae deletion strains, locus YNR052C, strain pop2, stronger effect = lower value 0.899 | S. cerevisiae deletion strains, locus YOL006C, strain TOP1, stronger effect = lower value 0.359 | S. cerevisiae deletion strains, locus YOL147C, strain pex11, stronger effect = lower value 0.854 | S. cerevisiae deletion strains, locus YOR144C, strain elg1, stronger effect = lower value 0.92 | S. cerevisiae deletion strains, locus YOR184W, strain ser1, stronger effect = lower value 0.684 | S. cerevisiae deletion strains, locus YOR316C, strain cot1, stronger effect = lower value 0.916 | S. cerevisiae deletion strains, locus YPR119W, strain clb2, stronger effect = lower value 0.919 | S. cerevisiae deletion strains, locus YPR163C, strain tif3, stronger effect = lower value 0.634 | S. cerevisiae deletion strains, locus YPR167C, strain met16, stronger effect = lower value 0.916 | S. cerevisiae deletion strains, strain wtn01, stronger effect = lower value 0.832 | S. cerevisiae strains, strain wild type, stronger effect = lower value 0.895
0.426 (active) and 0.93 (inactive): S. cerevisiae deletion strains, locus YJL095W, strain BCK1, stronger effect = lower value
inactive: S. cerevisiae deletion strains, locus YBR021W, strain FUR4, stronger effect = lower value 0.925 | S. cerevisiae deletion strains, locus YBR229C, strain ROT2, stronger effect = lower value 0.929 | S. cerevisiae deletion strains, locus YDL185W, strain tfp1, stronger effect = lower value 0.923 | S. cerevisiae deletion strains, locus YDR150W, strain NUM1, stronger effect = lower value 0.944 | S. cerevisiae deletion strains, locus YEL061C, strain CIN8, stronger effect = lower value 0.938 | S. cerevisiae deletion strains, locus YER155C, strain BEM2, stronger effect = lower value 0.926 | S. cerevisiae deletion strains, locus YGL078C, strain dbp3, stronger effect = lower value 0.956 | S. cerevisiae deletion strains, locus YHR079C, strain IRE1, stronger effect = lower value 0.926 | S. cerevisiae deletion strains, locus YHR094C, strain hxt1, stronger effect = lower value 0.936 | S. cerevisiae deletion strains, locus YIL066C, strain RNR3, stronger effect = lower value 0.882 | S. cerevisiae deletion strains, locus YIL073C, strain SPO22, stronger effect = lower value 0.803 | S. cerevisiae deletion strains, locus YIL125W, strain kgd1, stronger effect = lower value 0.956 | S. cerevisiae deletion strains, locus YJL134W, strain LCB3, stronger effect = lower value 0.946 | S. cerevisiae deletion strains, locus YJR043C, strain POL32, stronger effect = lower value 0.863 | S. cerevisiae deletion strains, locus YJR066W, strain TOR1, stronger effect = lower value 0.867 | S. cerevisiae deletion strains, locus YKL068W, stronger effect = lower value 0.96 | S. cerevisiae deletion strains, locus YKL085W, strain MDH1 (second series), stronger effect = lower value 0.945 | S. cerevisiae deletion strains, locus YKL085W, strain MDH1, stronger effect = lower value 0.945 | S. cerevisiae deletion strains, locus YKL190W, strain CNB1, stronger effect = lower value 0.922 | S. cerevisiae deletion strains, locus YLR039C, strain RIC1, stronger effect = lower value 0.778 | S. cerevisiae deletion strains, locus YLR102C, strain apc9, stronger effect = lower value 0.93 | S. cerevisiae deletion strains, locus YLR113W, strain HOG1, stronger effect = lower value 0.937 | S. cerevisiae deletion strains, locus YLR262C, strain YPT6, stronger effect = lower value 0.801 | S. cerevisiae deletion strains, locus YLR371W, strain rom2, stronger effect = lower value 0.932 | S. cerevisiae deletion strains, locus YMR307W, strain GAS1, stronger effect = lower value 0.652 | S. cerevisiae deletion strains, locus YNL128W, strain TEP1, stronger effect = lower value 0.942 | S. cerevisiae deletion strains, locus YNL153C, strain GIM3, stronger effect = lower value 0.891 | S. cerevisiae deletion strains, locus YNL183C, strain NPR1, stronger effect = lower value 0.88 | S. cerevisiae deletion strains, locus YNL250W, strain rad50, stronger effect = lower value 0.9 | S. cerevisiae deletion strains, locus YNL322C, strain KRE1, stronger effect = lower value 0.947 | S. cerevisiae deletion strains, locus YOL012C, strain htz1 0.77 | S. cerevisiae deletion strains, locus YOR061W, strain CKA2, stronger effect = lower value 0.937 | S. cerevisiae deletion strains, locus YOR069W, strain VPS5, stronger effect = lower value 0.979 | S. cerevisiae deletion strains, locus YOR136W, strain idh2, stronger effect = lower value 0.922 | S. cerevisiae deletion strains, locus YOR231W, strain MKK1, stronger effect = lower value 0.918 | S. cerevisiae deletion strains, locus YPL055C, strain LGE1, stronger effect = lower value 0.767 | S. cerevisiae deletion strains, locus YPL241C, strain CIN2, stronger effect = lower value 0.959 | S. cerevisiae deletion strains, locus YPL256C, strain CLN2, stronger effect = lower value 0.939 | S. cerevisiae deletion strains, locus YPR141C, strain kar3, stronger effect = lower value 0.944
